Out of some 330,000 compounds screened, about 520 (0.16%) were called active. Shown is part of a subset that was picked to be rich in actives. Values without a mark were called inactive.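 Rule for the calls: active = inhibition of at least 50% in every replicate; inconclusive = best replicate reaches 50% inhibition but some replicates fall short; inactive = the rest.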
Target: Histone acetyltransferase RTT109 (Candida albicans (strain SC5314 / ATCC MYA-2876)) (UniProt Q5AAJ8)
Assay: Rtt109-Vps75 histone acetyltransferase blockade – biochemical, ThioGlo CoA-SH fluorescence, plate reader, primary screen (AID 540336)
Conditions: purified Rtt109/Vps75, ThioGlo CoA-SH fluorescence, 4 h; at 34.9 µM; stronger effect = higher value

Chain of Histone acetyltransferase RTT109 (Candida albicans (strain SC5314 / ATCC MYA-2876)) (Q5AAJ8 whole entry, looked up): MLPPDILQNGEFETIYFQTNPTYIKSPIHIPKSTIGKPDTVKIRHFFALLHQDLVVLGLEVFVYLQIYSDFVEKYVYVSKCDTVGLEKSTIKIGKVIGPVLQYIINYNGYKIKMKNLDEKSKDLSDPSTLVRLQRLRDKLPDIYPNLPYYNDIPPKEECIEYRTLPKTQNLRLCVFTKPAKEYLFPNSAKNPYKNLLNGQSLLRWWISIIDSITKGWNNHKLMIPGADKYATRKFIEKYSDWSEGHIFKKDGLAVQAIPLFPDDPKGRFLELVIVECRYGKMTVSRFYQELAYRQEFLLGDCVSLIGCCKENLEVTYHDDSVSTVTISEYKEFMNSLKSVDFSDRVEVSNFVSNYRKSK

Row | SMILES | inhibition
1 | CC(=O)OC1C2(CC3N4C(=O)C5(CO)SSC4(CC31O)C(=O)N5C)OC(C)C(C)(C)C2=O (stereo not given) | -1.66%
2 | CCCCCCCCCCCCn1ccc(=N)cc1 | 64.2% (active)
3 | CCC(C)(O)C(=O)OC1C(=O)OC2CC3C(C)=CC(=O)C(O)C3(C)C3C4(O)OCC23C1C(C)C4O (stereo not given) | 11.1%
4 | COC1C(O)C(C)OC(OC2CCC3(C=O)C(CCC4C3CCC3(C)C(C5=CC(=O)OC5)CCC43O)C2)C1O (stereo not given) | 9.01%
5 | O=C(c1ccccc1)C(O)(CN1CCCCC1)c1ccccc1 (stereo not given) | -0.455%
